Experimental data as given in PubChem BioAssay (Tox21).
Results filed as inconclusive are left out. The source made the active and inactive calls. Unless noted, calls come from the whole dose curve.

Assays:
[1] = Nuclear factor erythroid 2-related factor 2/antioxidant responsive element (Nrf2/ARE) small molecule agonists: qHTS cell viability counter screen in human keratinocytes (AID 1919968; active = well fitted curve in the direction sought with a large enough effect in the repeat runs; an effect the other way counts as inactive or inconclusive; note: nearly all actives have a fitted effect of over 55% in size)
Procedure, shortened: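 Cells of the KeratinoSens line were plated at 1,500 per well and left for 5 h before compound transfer from DMSO stocks. After a 23 h incubation (37 C, 5% CO2), CellTiter-Fluor was added. Signal was taken as fluorescence intensity 1 h later.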

[2] = biological target: Gonadotropin-releasing hormone receptor (Homo sapiens) (UniProt P30968); experiment: Human gonadotropin-releasing hormone receptor (GnRHR) small molecule agonists, calcium flux assay in GnRHR-HEK293 cells (AID 1920063); note: nearly all actives have a fitted effect of over 35% in size
Chain of Gonadotropin-releasing hormone receptor (Homo sapiens) (P30968 whole entry, looked up): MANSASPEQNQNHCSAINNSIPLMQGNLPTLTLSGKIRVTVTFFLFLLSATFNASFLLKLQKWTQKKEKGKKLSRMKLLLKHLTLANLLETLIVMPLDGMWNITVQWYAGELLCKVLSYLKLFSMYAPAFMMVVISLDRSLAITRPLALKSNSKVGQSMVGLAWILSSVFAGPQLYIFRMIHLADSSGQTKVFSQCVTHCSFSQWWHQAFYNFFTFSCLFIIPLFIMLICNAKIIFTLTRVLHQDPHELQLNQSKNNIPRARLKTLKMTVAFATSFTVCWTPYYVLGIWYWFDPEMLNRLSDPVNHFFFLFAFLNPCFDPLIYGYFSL
Procedure, shortened: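 Compounds dissolved in DMSO are pin-transferred onto dye-loaded GnRHR-HEK293 cells, which were seeded 18 h before at 37 C/5% CO2. Calcium signal is read as fluorescence intensity at 1 s intervals for 3 min.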

[3] = biological target: KiSS-1 receptor (Homo sapiens) (UniProt Q969F8); experiment: Human kisspeptin (KISS1R) small molecule agonists, calcium flux assay in KISS1R-HEK293 cells (AID 1920064; active = well fitted curve in the direction sought with a large enough effect in the repeat runs; an effect the other way counts as inactive or inconclusive)
Chain of KiSS-1 receptor (Homo sapiens) (Q969F8 whole entry, looked up): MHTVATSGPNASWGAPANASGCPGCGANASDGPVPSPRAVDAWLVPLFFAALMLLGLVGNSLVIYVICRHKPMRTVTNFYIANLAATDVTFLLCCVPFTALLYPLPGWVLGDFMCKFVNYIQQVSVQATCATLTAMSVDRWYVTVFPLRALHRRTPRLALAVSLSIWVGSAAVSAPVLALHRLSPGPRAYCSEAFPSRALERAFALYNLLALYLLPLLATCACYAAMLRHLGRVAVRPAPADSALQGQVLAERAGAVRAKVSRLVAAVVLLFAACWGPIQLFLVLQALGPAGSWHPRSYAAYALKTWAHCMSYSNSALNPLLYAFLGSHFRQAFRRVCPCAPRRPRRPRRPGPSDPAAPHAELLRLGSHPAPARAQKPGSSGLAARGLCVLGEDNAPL
Procedure, shortened: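 Cell line: HEK293, stable human KISS1R. Dye loading 1 h at 37 C after 18 h culture. Read: kinetic fluorescence, 480/540 nm, 3 min at 1 s intervals.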

[4] = G protein-coupled receptor (GPCR) small molecule agonists, calcium flux assay: HEK293 wild type cell line counter screen (AID 1920065)
Procedure, shortened: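 Tox21 10K compounds, 15 concentrations each in triplicate, pin-transferred in DMSO onto dye-loaded cells; kinetic read at 480/540 nm for 3 min, 1 s intervals.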

[5] = p53 small molecule agonists, cell-based qHTS assay with human liver microsomes (AID 1963577); note: potency is the fitted concentration of half-maximal effect
Procedure, shortened: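 Compounds act here after metabolic activation: human liver microsomes and NADPH, both at 0.5 mg/mL final, were co-added to p53RE-bla cells. Incubation ran 16 h at 37 C, followed by LiveBLAzer detection.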

[6] = p53 small molecule agonists, cell-based qHTS assay with rat liver microsomes (AID 1963578)
Procedure, shortened: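 Read-out is beta-lactamase reporter fluorescence (LiveBLAzer, 2 h, room temperature, dark) in p53RE-bla cells treated 16 h at 37 C with compound, rat liver microsomes and NADPH, both 0.5 mg/mL final.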

[7] = p53 small molecule agonists, cell-based qHTS assay with human liver microsomes: qHTS cell viability counter screen (AID 1963579); note: nearly all actives have a fitted effect of over 45% in size; note: potency is the fitted concentration of half-maximal effect
Procedure, shortened: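 Cells carrying the p53 response-element beta-lactamase reporter are treated for 16 h at 37 C with test compounds in the presence of human liver microsomes and NADPH (both 0.5 mg/mL final); ATP-based CellTiter-Glo luminescence then reports viability.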

[8] = p53 small molecule agonists, cell-based qHTS assay with rat liver microsomes: qHTS cell viability counter screen (AID 1963580); note: nearly all actives have a fitted effect of over 45% in size
Procedure, shortened: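 Cytotoxicity counter screen: intracellular ATP read by CellTiter-Glo luminescence in the p53 reporter wells. HCT-116 p53RE-bla cells were treated for 16 h at 37 C alongside rat liver microsomes and NADPH, each 0.5 mg/mL final.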

[9] = p53 small molecule agonists, cell-based qHTS assay: qHTS cell viability counter screen (AID 1963581); note: nearly all actives have a fitted effect of over 45% in size; note: potency is the fitted concentration of half-maximal effect
Procedure, shortened: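 ATP content measured by luminescence in HCT-116 p53RE-bla cells treated 16 h at 37 C, same wells as the reporter screen.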

[10] = p53 small molecule agonists, cell-based qHTS assay (AID 1963582; active = well fitted activation curve with a large enough effect in the signal ratio in the repeat runs, not every such curve was filed as active; the % refers to the signal ratio)
Procedure, shortened: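 16 h compound exposure (37 C) of p53 response element–bla cells, preceded by 5 h recovery at 37 C/5% CO2; read-out via LiveBLAzer B/G FRET substrate, 2 h RT, fluorescence intensity.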

[11] = biological target: 5-hydroxytryptamine receptor 2A (Homo sapiens) (UniProt P28223); experiment: 5-hydroxytryptamine receptor 2A (HTR2A) small molecule antagonists, cell-based qHTS assay (AID 1963586); note: nearly all actives have a fitted effect of over 45% in size
Chain of 5-hydroxytryptamine receptor 2A (Homo sapiens) (P28223 whole entry, looked up): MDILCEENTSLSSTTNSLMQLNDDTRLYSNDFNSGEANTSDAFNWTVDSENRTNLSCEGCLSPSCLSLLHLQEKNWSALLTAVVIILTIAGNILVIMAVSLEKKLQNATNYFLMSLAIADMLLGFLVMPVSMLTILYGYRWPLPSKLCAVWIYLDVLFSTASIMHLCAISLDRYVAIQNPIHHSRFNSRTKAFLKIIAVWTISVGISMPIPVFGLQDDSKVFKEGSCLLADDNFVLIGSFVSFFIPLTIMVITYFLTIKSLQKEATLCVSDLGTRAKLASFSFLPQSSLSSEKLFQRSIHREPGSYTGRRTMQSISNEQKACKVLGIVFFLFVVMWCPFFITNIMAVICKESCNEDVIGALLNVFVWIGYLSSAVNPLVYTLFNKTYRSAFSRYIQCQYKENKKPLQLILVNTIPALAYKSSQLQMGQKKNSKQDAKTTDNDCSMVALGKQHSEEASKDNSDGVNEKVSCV
Procedure, shortened: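 CHO cells stably expressing human HTR2A were plated for 18 h at 37 C, then loaded with calcium dye for 1 h. Compounds were preincubated 5 min at room temperature before DOI (4 nM solution) was added. Kinetic fluorescence was read for 3 min.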

[12] = biological target: 5-hydroxytryptamine receptor 2A (Homo sapiens) (UniProt P28223); experiment: 5-hydroxytryptamine receptor 2A (HTR2A) small molecule agonists, cell-based qHTS assay (AID 1963587); note: nearly all actives have a fitted effect of over 30% in size
Procedure, shortened: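 Kinetic calcium-flux fluorescence (2 min, 1 sec intervals) after compound addition in agonist mode. HTR2A-CHO cells were cultured 18 h, then dye-loaded 1 h at 37 C.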

[13] = biological target: Muscarinic acetylcholine receptor M1 (Homo sapiens) (UniProt P11229); experiment: Cholinergic receptor muscarinic 1 (CHRM1) small molecule antagonists, cell-based qHTS assay (AID 1963588); note: nearly all actives have a fitted effect of over 40% in size
Chain of Muscarinic acetylcholine receptor M1 (Homo sapiens) (P11229 whole entry, looked up): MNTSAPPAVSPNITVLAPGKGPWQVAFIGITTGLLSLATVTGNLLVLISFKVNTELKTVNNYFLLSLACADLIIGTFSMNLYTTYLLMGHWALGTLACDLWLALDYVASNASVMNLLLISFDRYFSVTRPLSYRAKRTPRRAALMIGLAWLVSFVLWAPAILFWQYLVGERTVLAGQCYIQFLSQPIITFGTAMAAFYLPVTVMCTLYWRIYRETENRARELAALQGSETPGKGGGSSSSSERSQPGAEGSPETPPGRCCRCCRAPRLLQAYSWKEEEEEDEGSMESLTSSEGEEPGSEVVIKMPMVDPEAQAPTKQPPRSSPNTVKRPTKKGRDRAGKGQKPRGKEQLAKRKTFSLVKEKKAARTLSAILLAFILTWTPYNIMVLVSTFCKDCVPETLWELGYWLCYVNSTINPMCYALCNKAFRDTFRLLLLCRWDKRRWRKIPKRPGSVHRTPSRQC
Procedure, shortened: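 Compounds were tested at 15 concentrations in three independent runs. Dye-loaded CHRM1-CHO cells were exposed 5 min at room temperature before stimulation by acetylcholine added at 50nM. Intracellular calcium was read kinetically on FDSS for 3 min.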

[14] = biological target: Muscarinic acetylcholine receptor M1 (Homo sapiens) (UniProt P11229); experiment: Cholinergic receptor muscarinic 1 (CHRM1) small molecule agonists, cell-based qHTS assay (AID 1963589); note: nearly all actives have a fitted effect of over 35% in size
Procedure, shortened: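 Homogeneous fluorescence calcium flux, agonist mode. Human M1-expressing CHO cells; compound dosed at 15 concentrations, three independent runs; signal sampled every 1 sec.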

[15] = cAMP Responsive Elements (CRE) small molecule agonists, cell-based qHTS assay (AID 1963590)
Procedure, shortened: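 HEK 293T cells stably bearing CRE-bla were plated at 2,000 cells per well and rested 18 h. Compounds, positive controls or DMSO were added for 3 h at 37 C. LiveBLAzer B/G substrate was then loaded for 2 h at room temperature.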

[16] = cAMP Responsive Elements (CRE) small molecule antagonists, cell-based qHTS assay (AID 1963591; active = well fitted inhibition curve with a large enough effect in the signal ratio in the repeat runs, not every such curve was filed as active; the % refers to the signal ratio)
Procedure, shortened: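 First, CRE-bla HEK293T cells settled 18 h at 37 C. Next, compound and 0.25 uM final NKH477 were applied for 3 h. Last, LiveBLAzer B/G substrate was loaded for 2 h at room temperature.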

[17] = biological target: Beta-2 adrenergic receptor (Homo sapiens) (UniProt P07550); experiment: Adrenergic beta2 receptor (ADRB2) small molecule antagonists, cell-based qHTS assay (AID 1963592); note: series mostly up to about 92 µM; nearly all actives have a fitted effect of over 50% in size
Chain of Beta-2 adrenergic receptor (Homo sapiens) (P07550 whole entry, looked up): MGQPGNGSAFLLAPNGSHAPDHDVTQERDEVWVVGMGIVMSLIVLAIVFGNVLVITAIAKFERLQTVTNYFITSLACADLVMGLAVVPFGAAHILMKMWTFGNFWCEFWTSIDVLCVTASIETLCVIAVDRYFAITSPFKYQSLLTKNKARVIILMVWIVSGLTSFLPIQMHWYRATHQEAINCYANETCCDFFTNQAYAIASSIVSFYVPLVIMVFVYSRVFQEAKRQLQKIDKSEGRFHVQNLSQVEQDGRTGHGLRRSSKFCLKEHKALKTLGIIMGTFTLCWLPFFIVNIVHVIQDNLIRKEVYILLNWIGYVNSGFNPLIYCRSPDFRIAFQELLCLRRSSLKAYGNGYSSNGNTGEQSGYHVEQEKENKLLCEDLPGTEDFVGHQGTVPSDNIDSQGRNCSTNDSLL
Procedure, shortened: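 Assay format: CHO-ADRB2 cells, 18-20hr seeding at 37C/5% CO2, then compound plus 1nM isoproterenol agonist mix for 0.5hr RT. Homogeneous time-resolved fluorescence cAMP detection after 1hr, expressed as 665/615 nm ratio.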

[18] = biological target: D(2) dopamine receptor (Homo sapiens) (UniProt P14416); experiment: Dopamine D2 receptor (DRD2) small molecule agonists, cell-based qHTS assay (AID 1963594); note: nearly all actives have a fitted effect of over 35% in size
Chain of D(2) dopamine receptor (Homo sapiens) (P14416 whole entry, looked up): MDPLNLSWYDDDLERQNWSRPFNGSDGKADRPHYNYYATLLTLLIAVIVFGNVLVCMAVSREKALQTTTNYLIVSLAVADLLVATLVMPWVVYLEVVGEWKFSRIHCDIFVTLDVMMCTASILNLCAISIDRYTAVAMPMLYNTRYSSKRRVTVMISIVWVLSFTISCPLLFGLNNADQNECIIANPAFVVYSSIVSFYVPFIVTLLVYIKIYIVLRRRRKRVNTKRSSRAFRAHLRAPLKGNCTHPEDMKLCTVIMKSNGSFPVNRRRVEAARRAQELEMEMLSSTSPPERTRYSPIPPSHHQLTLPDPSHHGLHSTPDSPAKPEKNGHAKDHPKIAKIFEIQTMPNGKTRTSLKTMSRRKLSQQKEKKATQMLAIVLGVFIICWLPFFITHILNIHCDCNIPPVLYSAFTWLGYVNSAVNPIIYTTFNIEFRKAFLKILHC
Procedure, shortened: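 cAMP accumulation in DRD2-HEK293 cells measured by HTRF after 1 h detection; compounds added 10 min before NKH477 (200nM […]) forskolin-analogue stimulation, 30 min at room temperature, with Ro20-1724 present at 0.1 mM final.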

[19] = biological target: D(2) dopamine receptor (Homo sapiens) (UniProt P14416); experiment: Dopamine D2 receptor (DRD2) small molecule antagonists, cell-based qHTS assay (AID 1963595; active = well fitted inhibition curve with a large enough effect in the signal ratio in the repeat runs, with a control signal flat; the % refers to the signal ratio)
Procedure, shortened: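 In this cell-based antagonist screen, compounds act for 10 min at room temperature before a 30 min challenge with 12 nM quinpirole and 200 nM NKH477. cAMP is quantified by HTRF competition in DRD2-HEK293 cells containing 0.1 mM Ro20-1724.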

[20] = biological target: Beta-2 adrenergic receptor (Homo sapiens) (UniProt P07550); experiment: Adrenergic beta2 receptor (ADRB2) small molecule agonists, cell-based qHTS assay (AID 1963593);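 note: CHO cells stably overexpressing human ADRB2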
Procedure, shortened: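 CHO cells stably over-expressing ADRB2 were plated overnight at 37C, then dosed with compounds plus a stimulation mix containing 100uM IBMX and 25uM Ro-20-1724 for 0.5hr at room temperature. cAMP was measured by HTRF competition, 1hr.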

Measured: Potency

CC1=CCC(=C(C)C)CC1
not listed: [20]
inactive: all other assays above

CN(C)CCc1c[nH]c2ccc(C[C@H]3COC(=O)N3)cc12
not listed: [11] | [12] | [20]
inactive: all other assays above

COC(=O)CCCC(=O)O
not listed: [11] | [20]
inactive: all other assays above

OCCN1C[C@H](O)[C@@H](O)[C@H](O)[C@H]1CO
not listed: [2] | [3] | [7] | [9] | [15]
inactive: all other assays above

Cc1ccc(=O)n(-c2ccccc2)c1
not listed: [11] | [16] | [20]
inactive: all other assays above

Nc1ccc(S(=O)(=O)Nc2ccccc2)cc1
not listed: [11]
inactive: all other assays above

CCC(=O)c1c(O)cc(O)cc1O
not listed: [11]
inactive: all other assays above

CCCCCOc1ccc(C2SC(=O)NC2=O)cc1OCC (centres undefined)
not listed: [2] | [3] | [7] | [10] | [15] | [16]
inactive: all other assays above

CC1(C)CC(N)CC(C)(C)N1
not listed: [2] | [3] | [4] | [6] | [14] | [20]
inactive: all other assays above

COc1ccc(-n2nc(C(F)F)cc2-c2ccc(S(C)=O)cc2)cc1 (centres undefined)
not listed: [15] | [16] | [20]
inactive: all other assays above

CC(=O)Nc1cccc(C)c1
not listed: [12] | [13] | [16] | [17] | [20]
inactive: all other assays above

Nc1ccccc1O
active: [7] 28.5 µM | [9] 32 µM
not listed: [2] | [3] | [6] | [15] | [16] | [17] | [20]
inactive: all other assays above

CC(C)(O)c1coc(S(=O)(=O)NC(=O)Nc2c3c(cc4c2CCC4)CCC3)c1
not listed: [11] | [15] | [17] | [20]
inactive: all other assays above

CC(c1cc(C(C)(C)C)cc(C(C)(C)C)c1O)c1cc(C(C)(C)C)cc(C(C)(C)C)c1O
not listed: [2] | [3] | [13] | [14] | [19] | [20]
inactive: all other assays above

O=C(O)c1ccc(Cl)cc1Cl
not listed: [17] | [20]
inactive: all other assays above

Clc1ccc2n[nH]nc2c1
active: [5] 28.9 µM
not listed: [2] | [3] | [10] | [16]
inactive: all other assays above

CC1=C(CC=O)C(C)(C)CCC1
not listed: [18] | [20]
inactive: all other assays above
